LASV entry inh = blocks Lassa virus binding to or entry into cells; Lassa virus pseudotype entry inhibition, cell reporter; Potency, µM (titrated, usually from 37.9 µM), for inactives: at the top dose activity change, negative = inhibition, most hits filed as inhibitors; 300,000 compounds, 1.2% hits; AID 540256; calls by dose curve; tested in HEK293 cells; also: potency is read from the fitted curve at half-maximal effect; % is scaled to controls: 0 for no effect and ±100 for the full control effect; nearly all actives have a fitted effect of over 50% in size
HCMV antiviral = inhibitors of human cytomegalovirus. HFF cells, HCMV-luciferase reporter, 72 h; active compounds read low. AID 1259415. 410,000 compounds, 4.5% hits. activity change, negative = inhibition, % at 57.5 µM; in the data active = activity change below about -60%; inconclusive = no clear call, values can overlap the other calls; inactive = above about -39%; also: % is scaled to controls: 0 for no effect and ±100 for the full control effect
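Luciferase read-out from HCMV-luciferase-infected HFFs (MOI 1 PFU/cell) 72 h post infection at 37C; compounds added after 16 h cell attachment; activity normalized between buffer-only basal and Salinomycin (10uM) inhibitor controls.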
MARV entry inh = inhibitors of Marburg virus binding or cell entry; Marburg virus pseudotyped entry inhibition, cell reporter; 300,000 compounds, 1.8% hits; Potency, µM (highest dose often 37.8 µM), for inactives: at the highest dose activity change, negative = inhibition, actives largely listed as inhibitors; calls by dose curve; tested in HEK293 cells; also: potency is read from the fitted curve at half-maximal effect; % is scaled to controls: 0 for no effect and ±100 for the full control effect
SARS PLP yeast = inhibitors of SARS-CoV papain-like protease in yeast; Potency, µM (top dose mostly 32.9 µM), without a hit: top-dose activity, positive = growth rescue, usual class: activators; S. cerevisiae expressing SARS-CoV PLpro, growth rescue; 330,000 compounds, 0.19% hits; AID 485353; calls by dose curve; also: potency is read from the fitted curve at half-maximal effect; 0% is about no effect; nearly all actives have a fitted effect of over 55% in size
HCV inh = inhibitors of hepatitis C virus infection. Huh7.5.1 HCVcc-Cre infection, luciferase reporter, 44 h. Potency, µM (highest dose often 41.8 µM), without a hit: at the top dose activity change, negative = inhibition, usual class: inhibitors. 340,000 compounds, 3.4% hits; active = well fitted inhibition curve with a large enough effect; inconclusive = small, poorly fitted or top-dose-only effect, or another doubt; inactive = no such curve, though single readings can be large or run the other way; also: potency is read from the fitted curve at half-maximal effect; % is scaled to controls: 0 for no effect and ±100 for the full control effect
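Antiviral activity was scored by luciferase reporter output from cells infected with HCVcc-Cre (~0.5 moi) in presence of compound, 44 h infection period, cells seeded 1,000/well 4 h prior.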
FMDV antiviral = foot and mouth disease virus antiviral activity. FMDV antiviral cell-based qHTS. Potency, µM (highest dose often 57.9 µM), for inactives: top-dose activity change, negative = inhibition, most hits filed as inhibitors. 410,000 compounds, 1.2% hits. AID 1159524; calls by dose curve; tested in HEK293T cells; also: read-out not given here; potency is read from the fitted curve at half-maximal effect; % is scaled to controls: 0 for no effect and ±100 for the full control effect; nearly all actives have a fitted effect of over 45% in size
Numbers without * were called inactive; ? = inconclusive; nt = not tested or not shown; [ ] = remark or other dose. Compounds with a hit are over-represented: about 8% of the library has one in this group of screens.

SMILES | LASV entry inh | HCMV antiviral | MARV entry inh | SARS PLP yeast | HCV inh | FMDV antiviral
O=C(c1ccc(S(=O)(=O)N2CCCC2)cc1)N(c1ccc(F)cc1)C1C=CS(=O)(=O)C1 (stereo unspecified) | ? | -69* | -1% | -5% | 10% | -11%
Cc1ccc2c(CNC3CCCC3)c(C(=O)O)n(Cc3ccc(F)cc3)c2c1 | 10%[46.1 µM] | 7 | nt | nt | nt | -6%
O=C(NC12CC3CC(CC(C3)C1)C2)c1ccc(-c2ccc(Cl)cc2)o1 | ? | -24 | ? | 0% | ? | 4%
Cc1ccc(C2(c3ccccc3)NC(=O)N(CC(=O)NC3(C#N)CCCC3)C2=O)cc1C (stereo unspecified) | nt | -92* | nt | 2% | -10% | -19%
S=C(c1ccc(-c2ccc(Br)cc2)o1)N1CCOCC1 | -26% | 125 | ? | 2% | ? | 18%
Cc1cc(N/N=C/c2cccc([N+](=O)[O-])c2)nc(-n2nc(C)cc2C)n1 | 3%[46.1 µM] | ? | -18%[46.1 µM] | -1% | ? | -20%
O=c1c2c(nc3cc(-c4ccccc4)[nH]n13)CCC2 | 4µM* | 51 | -21% | -1% | 13% | -20%
CC(=O)Nc1cc2ccccc2oc1=O | 0% | -26 | 1%[46.1 µM] | -4% | 11% | 19%
O=C(CCCN1C(=O)/C(=C\c2cccs2)SC1=S)Nc1ccc(C(=O)O)cc1 | ? | ? | 5%[46.1 µM] | 2% | 25% | -5%
C#CCSc1nnnn1-c1cccc(Cl)c1 | ? | -5 | 3.2µM* | -1% | 25µM* | -14%
CCOc1ccccc1N(CC(=O)O)S(=O)(=O)c1ccccc1 | 16% | 23 | 16% | -4% | 8% | -2%
Oc1ccc(Nc2nc3ccccc3n3cnnc23)cc1 | nt | -12 | ? | nt | nt | 14%
COc1ccc(OCCSc2nc(-c3ccccc3)cc(=O)[nH]2)cc1 | 12%[46.1 µM] | ? | -1%[46.1 µM] | 1% | 6% | -16%
Cc1ccccc1Sc1ccc([N+](=O)[O-])cn1 | nt | -2 | nt | nt | -22% | -22%
Cc1ccc(Cn2c(NCCc3ccccc3)nc3c2c(=O)n(C)c(=O)n3C)cc1 | ? | -69* | ? | -2% | 4µM* | 16µM*
OCCNc1c2ccccc2nc2c(F)c(F)c(F)c(F)c12 | ? | -23 | ? | -9% | ? | 22µM*
Cc1nnc(SCC(=O)NN2C(=O)NC3(CCCCC3)C2=O)s1 | -19% | -62* | ? | -3% | 32% | -22%
O=C(Cn1ncc(Cl)c(Cl)c1=O)NC1CCS(=O)(=O)C1 (stereo unspecified) | nt | -63* | nt | 2% | -26% | -14%
CC(C)(C)NC(=O)C(c1ccc(O)cc1)N(C(=O)CCC(=O)Nc1nccs1)c1cccc(F)c1 (stereo unspecified) | 0%[46.1 µM] | 4 | 2.3µM* | 0% | -6% | 16%
CCCN1C(=O)COCc2cc(-c3ccc(N(C)C)cc3)ccc21 | nt | 75 | nt | nt | nt | nt
COc1ccc(N2CCN(C(=O)c3cc4c(C)nc5ccccc5c4o3)CC2)cc1 | nt | -100* | nt | -30% | ? | ?
CC(C)S(=O)(=O)c1csc(NC(=O)Nc2cccc([N+](=O)[O-])c2)c1Cl | nt | 6 | nt | 0% | 25µM* | ?
COc1cc2nc(SCC(=O)Nc3ccccc3C)n3nc(CCn4c(C)nc5ccccc54)nc3c2cc1OC | -1%[46.1 µM] | 2 | 11%[46.1 µM] | nt | nt | -14%
CCCCCCNc1nc(-c2ccc(OC)cc2)c(CCC(=O)O)s1 | -3% | -62* | 23% | -1% | 13% | -10%
O=C(C=Cc1ccccc1)NCCNC(=O)C=Cc1ccccc1 | 19%[46.1 µM] | -69* | ? | nt | 19% | -5%
SMILES | LASV entry inh | HCMV antiviral | MARV entry inh | SARS PLP yeast | HCV inh | FMDV antiviral
CCOc1ccccc1-c1nc(CN2CCCN(C(=O)c3ccco3)CC2)c(C)o1 | -11% | -101* | -3% | -7% | nt | 3%
CO[C@H]1C[C@H](O[C@@H]2/C(C)=C/C[C@@H]3C[C@@H](C[C@]4(CC[C@H](C)[C@@H](C5CCCCC5)O4)O3)OC(=O)[C@@H]3C=C(C)/C(=N/O)[C@H]4OC/C(=C\C=C\[C@@H]2C)[C@]43O)O[C@@H](C)[C@@H]1O | nt | nt | nt | nt | nt | -3%
Fc1cccc(-c2cc3cnc(Nc4cccc(C(F)(F)F)c4)cc3[nH]2)c1 | nt | -37 | nt | nt | nt | nt
O=c1c2c3c(sc2n(CCN2CCOCC2)c(=O)n1Cc1ccco1)CCCCC3 | ? | -96* | ? | 1% | 10µM* | -24%
N#Cc1ccc(Sc2nc3ccccc3[nH]2)cc1C#N | -25% | -77* | ? | 5% | -5% | -24%
Cc1csc(SCC(=O)N2CCOc3ccc(C(O)C4CCCCC4)cc3C2)n1 (stereo unspecified) | nt | nt | nt | nt | nt | -4%
COc1ccc(NC(=O)CN(c2ccccc2OC)S(=O)(=O)c2cccs2)cc1Cl | -28% | -7 | ? | 2% | ? | -17%
CCCN1CCN(C(=O)c2cc3c(s2)-c2ccccc2OC3)CC1 | nt | 61 | nt | -6% | -9% | 51%
CC(=O)Nc1ccc(N2C(=O)c3ccc(C(=O)Nc4nnc(SCc5ccc(F)cc5)s4)cc3C2=O)cc1 | nt | -5 | nt | 1% | 10% | -4%
COc1ccc(-c2cc3ccc(OC)cc3cn2)cc1 | nt | 25 | nt | 2% | -6% | -50%
CN(C)c1ccc(-c2[nH][nH]c(=O)c2NC(=O)c2ccc3ccccc3n2)cc1 | nt | -63* | nt | nt | nt | -10%
O=C(Nc1cc(Cl)ccc1Cl)c1cc2nc(-c3ccc4c(c3)OCO4)cc(C(F)(F)F)n2n1 | 8%[46.1 µM] | 13 | 3%[46.1 µM] | nt | nt | -19%
CCC(=O)N1CC2(C1)CN(C(=O)c1ccccn1)[C@H](CO)c1c2c2ccc(OC)cc2n1C | nt | 21 | nt | nt | nt | nt
CCOC(=O)[C@]12Cc3cc(OC)ccc3[C@H]1N(C1CCCCC1)C(=O)c1cc(OC)ccc12 | nt | -98* | nt | nt | nt | 13µM*
COc1ccccc1C(=O)N(CCC1CCCN1C)c1nc2ccccc2s1 (stereo unspecified) | ? | -77* | ? | -1% | 9% | ?
Cc1cc(N2CCN(S(=O)(=O)c3ccc(Br)cc3)CC2)n2ncnc2n1 | -9% | -6 | -1%[46.1 µM] | 1% | ? | -29%
CC(C)n1c(SCC(=O)N2c3ccccc3Sc3ccccc32)nc2c1c(=O)n(C)c(=O)n2C | ? | 9 | 9.2µM* | -6% | 11µM* | nt
O[C@@H]1CN=C2Sc3ccccc3N2C1 | nt | nt | -9% | nt | nt | nt
CC(C)(C)n1nc2c(c1NC(=O)c1ccc([N+](=O)[O-])cc1)CS(=O)(=O)C2 | 5%[46.1 µM] | -2 | 17%[46.1 µM] | -1% | 20% | -8%
O=C(N[C@H]1CC[C@H](CCNS(=O)(=O)c2ccc(Cl)cc2)O[C@@H]1CO)c1cccc(F)c1 | nt | -101* | nt | nt | nt | ?
COc1ccc(NS(=O)(=O)c2cccc(C(=O)NNC(=O)CNC(=O)c3ccc(C)cc3)c2)cc1 | -1% | -25 | 0% | 1% | 3% | -5%
COc1ccc(Nc2oc(-c3ccc(COc4cccc(C)c4)o3)nc2C#N)cc1 | -3%[46.1 µM] | -37 | -24%[46.1 µM] | nt | nt | 0%
Cc1[nH]n(-c2ncc(-c3ccccc3)s2)c(=O)c1C(c1ccc(Br)cc1)C(C#N)C#N (stereo unspecified) | 8% | 90 | 22% | -4% | 8% | 28µM*

Screening data (PubChem)
